Tested on: FGFR1
Settings: concentration: 1 μM, replicates: in singlicate; n = 1
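Note: KINOMEscan kinase panel screen.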

Structure (SMILES) | %Inh [%]
CN1CCN(Cc2cccc(-c3ccc4c(Nc5ccc(Oc6ccccc6)cc5)ccnc4c3)c2)CC1 [GW578342] | 22
Nc1ncc(-c2ccc3nccc(-c4ccncc4)c3c2)cc1S(=O)(=O)N1CCOCC1 [GSK1627798] | 0
CN(C)S(=O)(=O)c1cc(-c2ccc3nccc(-c4cccc(S(N)(=O)=O)c4)c3c2)cnc1N [GSK1669921] | 0
CCn1c(-c2nonc2N)nc2c(C#CC(C)(C)O)ncc(OCCCCN)c21.O=C(O)C(F)(F)F.O=C(O)C(F)(F)F [GSK507274] | 0
Cc1ccc(C)c(NC(=O)NC2CCN(c3ccnc(Nc4ccc(F)cc4)n3)C2)c1 (centres unmarked) [GSK1379720] | 0

Tested on: FGFR2
Settings: concentration: 1 μM, replicates: in singlicate; n = 1

Structure (SMILES) | %Inh [%]
Cn1cc(-c2[nH]c3cc(NC(=O)[C@H](N)C4CCCCC4)cc4c3c2C=NNC4=O)cn1 | 89
O=C(Nc1ccccc1F)NC1CCN(c2ccnc(Nc3ccc(F)cc3)n2)CC1 [GSK1379800] | 0
Cc1ccc(F)c(C(=O)Nc2cccc(-c3nn4ccccc4c3-c3ccnc(Nc4cccc(F)c4)n3)c2)c1F [GSK361061] | 0
O=C(O)C(F)(F)F.O=C(O)C(F)(F)F.O=c1[nH]ccc2nc(N[C@@H]3CCCNC3)nc(Nc3ccc(S(=O)(=O)N4CCOCC4)cc3)c12 [GSK2177277] | 60
CN1CCN(CCCNc2nccc(-c3c(-c4ccc(F)cc4)nn4cc(C(F)(F)F)ccc34)n2)CC1 [GW621581] | 0
CSc1cccc2c(-c3ccncn3)c(-c3ccc(F)cc3)nn12 [GW514786] | 0
